# Laboratory results from PubChem BioAssay (Tox21).
# Values without a mark were called inactive. Results filed as inconclusive are left out. Where a call stands in place of a potency, no number is given. The source made the active and inactive calls. Unless noted, calls come from the whole dose curve; as a rule, active = well fitted curve in the direction sought with a large enough effect in the repeat runs; inconclusive = weak or mixed curves; inactive = no such curve, though single readings can be large; an effect the other way counts as inactive or inconclusive.
# Key:
# [1] = qHTS assay to identify small molecule agonists of the estrogen receptor alpha (ER-alpha) signaling pathway in the presence of an antagonist - cell viability counter screen (AID 1259386);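 note: cells exposed to compounds for 22 h at 37 °C before the viability read; nearly all actives have a fitted effect of over 30% in size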; note: potency is the fitted concentration of half-maximal effect
# Summary of the method: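 VM7Luc4E2 cells (endogenous full-length ER-alpha, 4×ERE-luciferase) were held 5 days in phenol red-free medium with 10% charcoal-stripped FBS, plated, then given 10.0nM ICI-182,780 and compounds at 15 concentrations for 22hr at 37C; viability read by CellTiter-Fluor fluorescence.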
# [2] = molecular target: Progesterone receptor (Homo sapiens) (UniProt P06401); test: qHTS assay to identify small molecule antagonists of the progesterone receptor (PR) signaling pathway (AID 1346795; active = well fitted inhibition curve with a large enough effect in the signal ratio in the repeat runs, not every such curve was filed as active; the % refers to the signal ratio; note: potency is the fitted concentration of half-maximal effect)
# Summary of the method: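 PR-UAS-bla HEK293T cells with beta-lactamase reporter under UAS control, in 2% charcoal-stripped FBS, treated with compounds plus 1 nM promegestone (R5020, final) for 16 hr at 37C. Read-out: FRET beta-lactamase substrate fluorescence after 2 hr at room temperature.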
# [3] = qHTS assay to identify small molecule antagonists of the progesterone receptor (PR) signaling pathway - cell viability counter screen (AID 1346798); note: nearly all actives have a fitted effect of over 50% in size; note: potency is the fitted concentration of half-maximal effect
# Summary of the method: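 PR-UAS-bla HEK293T cells, 3,000/well in 2% charcoal-stripped FBS medium, dosed with compounds plus R5020 agonist and incubated 16 h at 37C. Viability then measured in the same wells by CellTiter-Glo luminescence after 30 min at RT.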
# [4] = qHTS assay to identify small molecule agonists of the progesterone receptor (PR) signaling pathway - cell viability counter screen (AID 1346799; calls by dose curve; note: nearly all actives have a fitted effect of over 45% in size)
# Summary of the method: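 Counter screen in the PR-UAS-bla HEK293T wells (2% charcoal-stripped FBS, 16 h compound exposure at 37 C) after the bla read. CellTiter-Glo added, 30 min at room temperature, luminescence read as cell viability.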
# [5] = qHTS assay to identify small molecule antagonists of the TGF-beta/Smad signaling pathway - cell viability counter screen (AID 1346824); note: nearly all actives have a fitted effect of over 50% in size
# Summary of the method: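 Cytotoxicity counter-screen run in the same wells as the beta-lactamase Smad reporter read: CellTiter-Glo luminescence after 30 min at room temperature. HEK 293T SBE-bla cells had 5 hr compound exposure at 37 C with TGF-beta1 (0.25 ng/mL stock).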
# [6] = qHTS assay to identify small molecule agonists of the TGF-beta/Smad signaling pathway - cell viability counter screen (AID 1346829); note: top concentration of the series differs between compounds; nearly all actives have a fitted effect of over 45% in size
# Summary of the method: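 Same-well cytotoxicity: CellTiter-Glo added after the 2 hr room-temperature beta-lactamase substrate step, luminescence measured 30 min later; cells had 5 hr of compound at 37 C.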
# [7] = qHTS assay to identify small molecule agonists of the TGF-beta/Smad signaling pathway (AID 1346859; active = well fitted activation curve with a large enough effect in the signal ratio in the repeat runs, not every such curve was filed as active; the % refers to the signal ratio; note: series mostly up to about 77 µM)
# Summary of the method: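 SBE-bla HEK293T cells plated overnight, then compound exposure for 5 h at 37 C. Beta-lactamase reporter read with LiveBLAzer B/G FRET substrate after 2 h at room temperature, fluorescence at 405 nm excitation, 460/530 nm emission.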
# [8] = molecular target: Thyrotropin-releasing hormone receptor (Homo sapiens) (UniProt P34981); test: qHTS assay to identify small molecule antagonists of the thyrotropin-releasing hormone receptor (TRHR) signaling pathway (AID 1346877; active = well fitted inhibition curve with a large enough effect in the repeat runs, not every such curve was filed as active; note: series mostly up to about 51 µM)
# Summary of the method: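 TRHR-expressing HEK293 cells were seeded, cultured 18 h at 37 °C, then loaded with calcium dye for 2 h. Compounds were pre-incubated 5 min at room temperature before 1 nM TRH (final) was added, and kinetic fluorescence was recorded for 3 min.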
# [9] = molecular target: Thyrotropin-releasing hormone receptor (Homo sapiens) (UniProt P34981); test: qHTS assay to identify small molecule agonists of the thyrotropin-releasing hormone receptor (TRHR) signaling pathway (AID 1346891; calls by dose curve; note: series mostly up to about 58 µM)
# Summary of the method: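 HEK293 cells expressing TRHR plated 18 h at 37 C/5% CO2, calcium dye-loaded 2 h at 37 C, then compound added (agonist mode); kinetic calcium fluorescence read 3 min at 1 s intervals; 15 concentrations in triplicate.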
# [10] = Human pregnane X receptor (PXR) small molecule agonists, qHTS cell viability counter screen (AID 1346977); note: nearly all actives have a fitted effect of over 50% in size; note: potency is the fitted concentration of half-maximal effect
# Summary of the method: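 PXR-Luc HepG2 cells (2,000/well, 5% charcoal-stripped FBS) preincubated 5 hr, then exposed to compounds 24 hr at 37 C. Viability read in the same wells by CellTiter-Fluor fluorescence, reagent added at 23 hr, 1 hr incubation.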
# [11] = Caspase-3/7 induction in HepG2 cells by small molecules, qHTS assay (AID 1346978); note: nearly all actives have a fitted effect of over 15% in size
# Summary of the method: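 Caspase-3/7 induction was measured by Caspase-Glo 3/7 luminescence (30 min, room temperature) after a 17 hr compound exposure of wild-type HepG2 cells seeded at 2,000 per well and pre-incubated 5 hr.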
# [12] = Caspase-3/7 induction in CHO-K1 cells by small molecules, qHTS cell viability counter screen (AID 1346979); note: nearly all actives have a fitted effect of over 35% in size; note: potency is the fitted concentration of half-maximal effect
# Summary of the method: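 Wild-type CHO-K1 cells (1,500/well) treated with compound after 5 h plating; after 16 h at 37C, viability read as CellTiter-Fluor fluorescence following 1 h reagent incubation, in the same wells as the caspase read.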
# [13] = Caspase-3/7 induction in CHO-K1 cells by small molecules, qHTS assay (AID 1346980); note: nearly all actives have a fitted effect of over 15% in size
# Summary of the method: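 Luminescent Caspase-Glo 3/7 read (30min, room temperature) quantified apoptosis induction. Cells were wild-type CHO-K1, treated with compound for 17hr at 37 C and 5% CO2.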
# [14] = Caspase-3/7 induction in HepG2 cells by small molecules, qHTS cell viability counter screen (AID 1346981); note: nearly all actives have a fitted effect of over 30% in size; note: potency is the fitted concentration of half-maximal effect
# Summary of the method: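 Wild-type HepG2 cells (2,000/well) were allowed to settle for 5 hr at 37 C, 5% CO2, then dosed with compounds in DMSO by pin transfer. After 16 hr at 37 C, CellTiter-Fluor was added and fluorescence read 1 hr later.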
# [15] = molecular target: Nuclear receptor subfamily 1 group I member 2 (Homo sapiens) (UniProt O75469); test: Human pregnane X receptor (PXR) small molecule agonists, qHTS assay (AID 1346982); note: nearly all actives have a fitted effect of over 35% in size; note: potency is the fitted concentration of half-maximal effect
# Summary of the method: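 PXR-Luc HepG2 cells (CYP3A4 promoter-driven luciferase) were seeded in medium with 5% charcoal-stripped FBS, left 5 hr at 37 C, then exposed to compounds in DMSO for 24 hr. Luminescence was read after ONE-Glo addition.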
# [16] = molecular target: Cytochrome P450 2D6 (Homo sapiens) (UniProt P10635); test: Cytochrome P450 Family 2 Subfamily D Member 6 (CYP2D6) small molecule antagonists: luciferase reporter qHTS assay (AID 1671196); note: nearly all actives have a fitted effect of over 50% in size; note: potency is the fitted concentration of half-maximal effect
# Summary of the method: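 CYP2D6 enzyme–substrate mix was held with compound for 10 min at room temperature, then NADPH regeneration solution was added and the reaction ran 1 h at room temperature. Luciferin product was detected by luminescence after 20 min with detection reagent.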
# [17] = molecular target: Nuclear receptor subfamily 1 group I member 2 (Rattus norvegicus) (UniProt Q9R1A7); test: Rat pregnane X receptor (rPXR) activation by small molecules, qHTS assay (AID 1346983); settings: rPXR luciferase reporter cells, One-Glo luminescence, 24 h; max activation: active compounds read high; note: nearly all actives have a fitted effect of over 20% in size
# Summary of the method: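 Luminescent readout (One-Glo luciferase, 30 min room temperature) followed 24 hr compound treatment at 37 C of rPXR cells plated 2,000 per well and preincubated 5hr; qHTS format with compounds delivered in DMSO.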
# [18] = molecular target: Nuclear receptor subfamily 1 group I member 2 (Homo sapiens) (UniProt O75469); test: Human pregnane X receptor (PXR) activation by small molecules, qHTS assay (AID 1346985); note: nearly all actives have a fitted effect of over 40% in size
# Summary of the method: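 DPX-2 cells (HepG2 co-transfected with a PXR response element and a CYP3A4-promoter luciferase construct) were seeded at 2,000 per well, rested 5 hr at 37C, then exposed to DMSO-dissolved compounds for 24 hr. Activation was read as luciferase luminescence.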
# [19] = molecular target: Progesterone receptor (Homo sapiens) (UniProt P06401); test: qHTS assay to identify small molecule agonists of the progesterone receptor (PR) signaling pathway (AID 1346784; calls by dose curve; note: nearly all actives have a fitted effect of over 30% in size)
# Summary of the method: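 PR-UAS-bla HEK 293T cells (beta-lactamase reporter under UAS) in 2% charcoal-stripped FBS, dosed with 23 nL compound after 6 hr, incubated 16hr at 37C. LiveBLAzer B/G FRET substrate added, fluorescence read after 2 hours.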
# Sequence of Nuclear receptor subfamily 1 group I member 2 (Rattus norvegicus) (Q9R1A7 whole entry, looked up): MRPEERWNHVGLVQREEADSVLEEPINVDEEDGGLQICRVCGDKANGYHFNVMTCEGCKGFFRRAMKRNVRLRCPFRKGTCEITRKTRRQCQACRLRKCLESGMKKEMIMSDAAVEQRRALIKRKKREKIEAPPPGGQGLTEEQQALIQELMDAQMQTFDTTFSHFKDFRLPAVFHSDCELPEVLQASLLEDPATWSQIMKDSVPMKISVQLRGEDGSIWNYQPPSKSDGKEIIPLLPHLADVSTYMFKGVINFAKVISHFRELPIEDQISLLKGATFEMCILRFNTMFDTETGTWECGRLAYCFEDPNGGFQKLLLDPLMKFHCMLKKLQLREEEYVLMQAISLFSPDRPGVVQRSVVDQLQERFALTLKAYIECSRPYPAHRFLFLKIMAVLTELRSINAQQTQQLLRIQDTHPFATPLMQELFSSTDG
# Sequence of Nuclear receptor subfamily 1 group I member 2 (Homo sapiens) (O75469 whole entry, looked up): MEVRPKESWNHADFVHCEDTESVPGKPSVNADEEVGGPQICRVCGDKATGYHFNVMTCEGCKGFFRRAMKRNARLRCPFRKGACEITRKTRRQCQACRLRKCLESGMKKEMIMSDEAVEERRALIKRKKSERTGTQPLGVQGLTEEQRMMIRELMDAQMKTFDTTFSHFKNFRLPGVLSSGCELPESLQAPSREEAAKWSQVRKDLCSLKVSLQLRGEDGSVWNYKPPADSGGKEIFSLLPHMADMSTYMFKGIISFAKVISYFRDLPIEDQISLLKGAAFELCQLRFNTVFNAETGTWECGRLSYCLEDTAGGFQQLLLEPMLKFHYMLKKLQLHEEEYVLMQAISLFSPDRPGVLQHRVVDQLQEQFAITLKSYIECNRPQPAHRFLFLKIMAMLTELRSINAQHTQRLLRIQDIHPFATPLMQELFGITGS
# Sequence of Progesterone receptor (Homo sapiens) (P06401 whole entry, looked up): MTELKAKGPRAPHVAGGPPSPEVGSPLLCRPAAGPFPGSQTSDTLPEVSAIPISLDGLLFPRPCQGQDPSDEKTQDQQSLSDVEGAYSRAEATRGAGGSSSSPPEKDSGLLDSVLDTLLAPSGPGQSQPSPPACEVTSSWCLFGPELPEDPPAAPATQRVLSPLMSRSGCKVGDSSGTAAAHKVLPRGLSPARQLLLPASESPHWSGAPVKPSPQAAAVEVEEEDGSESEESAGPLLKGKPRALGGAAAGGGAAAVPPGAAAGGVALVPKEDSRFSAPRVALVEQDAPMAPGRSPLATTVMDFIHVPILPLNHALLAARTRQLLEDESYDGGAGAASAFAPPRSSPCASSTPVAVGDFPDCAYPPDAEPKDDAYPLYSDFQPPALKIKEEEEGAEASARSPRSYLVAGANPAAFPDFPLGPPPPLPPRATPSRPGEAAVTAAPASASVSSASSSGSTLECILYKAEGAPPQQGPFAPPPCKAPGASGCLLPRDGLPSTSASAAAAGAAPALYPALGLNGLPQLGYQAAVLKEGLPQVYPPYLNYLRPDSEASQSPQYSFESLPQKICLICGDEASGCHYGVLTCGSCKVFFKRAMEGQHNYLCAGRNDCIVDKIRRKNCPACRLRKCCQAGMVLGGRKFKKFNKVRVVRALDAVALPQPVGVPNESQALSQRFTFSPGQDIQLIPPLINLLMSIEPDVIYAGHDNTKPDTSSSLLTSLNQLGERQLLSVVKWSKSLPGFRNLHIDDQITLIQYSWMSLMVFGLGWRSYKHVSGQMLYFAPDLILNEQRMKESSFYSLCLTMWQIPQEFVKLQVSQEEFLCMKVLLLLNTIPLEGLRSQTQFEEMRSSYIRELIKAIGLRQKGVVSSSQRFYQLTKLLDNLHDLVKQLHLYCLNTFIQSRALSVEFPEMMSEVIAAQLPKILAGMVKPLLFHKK
# Sequence of Cytochrome P450 2D6 (Homo sapiens) (P10635 whole entry, looked up): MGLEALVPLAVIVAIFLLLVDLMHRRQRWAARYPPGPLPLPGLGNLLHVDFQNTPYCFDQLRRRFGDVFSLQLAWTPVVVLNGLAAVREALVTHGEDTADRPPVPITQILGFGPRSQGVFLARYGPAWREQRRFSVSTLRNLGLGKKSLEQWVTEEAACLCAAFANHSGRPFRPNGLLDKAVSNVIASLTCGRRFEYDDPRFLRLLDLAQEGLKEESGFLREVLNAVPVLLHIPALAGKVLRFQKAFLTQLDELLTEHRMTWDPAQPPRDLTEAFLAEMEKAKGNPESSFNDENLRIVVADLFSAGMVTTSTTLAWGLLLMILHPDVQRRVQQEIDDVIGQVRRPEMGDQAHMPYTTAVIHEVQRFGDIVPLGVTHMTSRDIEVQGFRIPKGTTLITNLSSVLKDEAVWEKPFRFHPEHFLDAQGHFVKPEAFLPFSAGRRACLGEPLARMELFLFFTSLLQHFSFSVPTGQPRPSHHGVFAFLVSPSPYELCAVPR
# Sequence of Thyrotropin-releasing hormone receptor (Homo sapiens) (P34981 whole entry, looked up): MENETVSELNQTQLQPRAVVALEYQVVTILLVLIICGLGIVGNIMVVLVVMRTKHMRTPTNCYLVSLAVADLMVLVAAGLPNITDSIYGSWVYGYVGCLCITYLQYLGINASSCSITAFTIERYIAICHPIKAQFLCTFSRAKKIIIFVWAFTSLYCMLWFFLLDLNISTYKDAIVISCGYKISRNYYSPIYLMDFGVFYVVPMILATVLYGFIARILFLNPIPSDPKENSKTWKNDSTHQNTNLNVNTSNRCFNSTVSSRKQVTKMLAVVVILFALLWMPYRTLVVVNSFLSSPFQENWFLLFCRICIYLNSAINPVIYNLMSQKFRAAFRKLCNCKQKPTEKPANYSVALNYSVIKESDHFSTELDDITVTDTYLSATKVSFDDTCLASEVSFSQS
SMILES,Potency [1],Potency [2],Potency [3],Potency [4],Potency [5],Potency [6],outcome [7],outcome [8],Potency [9],Potency [10],outcome [11],Potency [12],Potency [13],Potency [14],Potency [15],Potency [16],max activation [17] [%],Potency [18],outcome [19]
COc1cc(C(C)(C)C)c(O)c(C(C)(C)C)c1,inactive,inactive,inactive,inactive,inactive,inactive,inactive,inactive,inactive,inactive,inactive,inactive,inactive,inactive,inactive,inactive,,,
Cc1ccccn1,inactive,inactive,inactive,inactive,inactive,inactive,inactive,inactive,inactive,,inactive,inactive,inactive,inactive,,,-5.22,,
O=C(O)c1cn(C2CC2)c2cc(Cl)c(F)cc2c1=O,inactive,inactive,inactive,inactive,inactive,inactive,,inactive,inactive,inactive,inactive,inactive,inactive,inactive,inactive,inactive,,,
Cc1occc1S,inactive,inactive,,,inactive,inactive,inactive,inactive,inactive,,inactive,inactive,inactive,inactive,61.1 µM (active),inactive,,,
Cc1ncsc1CCO,inactive,inactive,,inactive,inactive,inactive,inactive,inactive,inactive,,inactive,inactive,inactive,inactive,inactive,inactive,,,
O=C1[C@H](CC[C@H](O)c2ccc(F)cc2)[C@@H](c2ccc(O)cc2)N1c1ccc(F)cc1,inactive,23.7 µM (active),,,inactive,inactive,inactive,,,inactive,inactive,29.8 µM (active),inactive,,29.8 µM (active),30.9 µM (active),-2.85,inactive,
O=C1Nc2cc(Cl)ccc2Oc2ccccc21,inactive,,,,inactive,inactive,,inactive,inactive,inactive,inactive,inactive,inactive,,inactive,inactive,,,inactive
CCCCCCCCCC=O,inactive,,,inactive,inactive,inactive,,inactive,inactive,inactive,inactive,inactive,inactive,,inactive,inactive,,,inactive
N#Cc1cc2ccccc2c2ccccc12,inactive,,,inactive,inactive,inactive,,inactive,inactive,inactive,inactive,inactive,inactive,inactive,61.4 µM (active),inactive,,,inactive
Oc1ccc(Cc2ccccc2)cc1,inactive,22.5 µM (active),,,inactive,inactive,inactive,inactive,inactive,inactive,,,inactive,inactive,56.6 µM (active),,,,
NC(N)=N/N=C/c1c(Cl)cccc1Cl,15 µM (active),,,,inactive,inactive,inactive,,inactive,29.8 µM (active),inactive,29.8 µM (active),inactive,29.8 µM (active),inactive,13.8 µM (active),-2.41,inactive,inactive
COc1ccccc1OC(=O)Oc1ccccc1OC,inactive,26.6 µM (active),inactive,inactive,inactive,inactive,inactive,inactive,inactive,inactive,inactive,inactive,inactive,inactive,inactive,,-1.11,inactive,
C[C@@H](C1=C(CCN(C)C)Cc2ccccc21)c1ccccn1,inactive,inactive,,inactive,inactive,inactive,inactive,,,,inactive,inactive,,inactive,inactive,11 µM (active),,,
N#CCc1cccc(C(F)(F)F)c1,inactive,inactive,,inactive,inactive,inactive,inactive,inactive,inactive,inactive,inactive,inactive,inactive,inactive,inactive,inactive,,,
CCCCOCCOCCOCCOCCO,inactive,,,,inactive,inactive,,inactive,inactive,,inactive,inactive,inactive,inactive,inactive,,,,inactive
CCCCCCCC/C=C\CCCCCCCC(N)=O,inactive,,,,inactive,inactive,inactive,inactive,inactive,inactive,inactive,inactive,,inactive,15.3 µM (active),50.2 µM (active),,,inactive
Oc1ccc(O)c2c(O)cccc12,inactive,,inactive,inactive,inactive,inactive,,,inactive,inactive,inactive,inactive,inactive,,inactive,inactive,,,
CC[C@H](C)[C@@H](C(=O)O)n1sc2ccccc2c1=O,inactive,,30.6 µM (active),inactive,inactive,inactive,inactive,inactive,inactive,inactive,inactive,inactive,inactive,inactive,inactive,inactive,,,
